PubChem BioAssay AID1852 (Sanford-Burnham Center for Chemical Genomics, 2009)
Hit rate of the full screen: of about 2,500 compounds, about 1,100 (44%) were called active.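 Rule for the calls: active = inhibition above 50% at 4 µM in the single-point screen; inactive = inhibition of 50% or less.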 The set was probably picked from earlier hits. Some of the results follow.

Experiment: blockers of TNF-a NF-kB luciferase induction – cell-based, HEK293T NF-kB-Luc, luminescence, selectivity assay for NOD1/NOD2 signaling inhibitor project, primary screen (AID 1852)
Conditions: TNF-a induced, 14 h, at 4 µM, active compounds read high

inhibition, inactive:
Cc1nc(C)c(C(=O)NNS(=O)(=O)c2ccc3ccccc3c2)s1 21.5%
Cn1cc(S(=O)(=O)N2CCc3ccccc32)cc1C(=O)Nc1ccc(Cl)cc1 24.7%
COc1ccc(-n2c(Cc3cccn3C)nnc2SCC(=O)Nc2ccc(F)cc2)cc1 -4%
CC(C)(C)C1CCC2(CC1)C(C#N)=C(SCC(=O)NC1CCCCC1)NC(=O)C2C#N (stereo not given) -10.7%
CN(C(=O)COc1ccccc1C(=O)NCCOc1ccccc1)c1ccccc1 17.7%
Cc1cc(NC(=O)c2ccccc2NS(=O)(=O)c2c(C)c(C)cc(C)c2C)no1 9.8%
CCOc1ccccc1NC(=O)Nc1ccc(Cl)cc1 -53%
Oc1c(CN2CCN(c3ccc(F)cc3)CC2)cc(Cl)c2cccnc12 17.1%
COc1ccc(C2CC(c3cccs3)=NN2C(=O)CCl)cc1OC (stereo not given) 47.4%
CC(NC(=S)NC1CCCCC1)c1ccc(C(C)(C)C)cc1 (stereo not given) 9.1%
Cc1ccc(O)c(C(=O)c2cnc3c(c2)COc2ccc(C)cc2-3)c1 22%
Cc1ccc[n+](CC(=O)Nc2ccc(Cl)c([N+](=O)[O-])c2)c1 -10%
Cc1ccccc1S(=O)(=O)Cc1ccc(C(=O)N2CCN(c3cccc(C)c3C)CC2)o1 -33.6%
CCC1C/C(=C\c2cc(OC)c(OC)cc2OC)C(=O)/C(=C/c2cc(OC)c(OC)cc2OC)C1 (stereo not given) 36.6%
COc1cc(/C=C/c2ccc3cccc(OC)c3n2)c(OC(C)=O)c([N+](=O)[O-])c1 9.5%
O=S(=O)(Nc1cccc(-c2cn3cccnc3n2)c1)c1ccc(-c2ccccc2)cc1 20.8%
S=C(NNc1ccnc2cc(Cl)ccc12)Nc1ccc(Cl)cc1Cl 43.7%
CCNC(=O)/C(C#N)=C/c1c(N2CCN(c3cccc(Cl)c3)CC2)nc2c(C)cccn2c1=O -19.8%
Oc1ccc(Cl)cc1/C=C/c1ccc2cccc(O)c2n1 8.6%
Cc1cc(C)nc(SC2=CS(=O)(=O)c3ccccc32)n1 14.1%
C/C(Cl)=C\Cn1c(O)c(N=NC(N)=S)c2ccccc21 35.2%
O=C(Nc1ccccn1)c1ccc(-c2ccccc2)cc1 -197%
O=C(CN1CCOCC1)Nc1nc(-c2ccc3c(c2)CCN3S(=O)(=O)c2ccccc2)cs1 -1%
Cc1ccc(Sc2ccc(/C=C3/C(=O)NN(c4ccccc4)C3=O)o2)cc1 -8.6%
NC(=O)c1c(NC(=O)CCCC(=O)O)sc2c1CCCCCC2 16.7%
Cc1ccc(-n2c3nc(=O)[nH]c(=O)c-3cc3cc([N+](=O)[O-])ccc32)cc1C 41.9%
C[C@@H](C(=O)Nc1ccc2ccccc2c1)[C@@H]1C[C@@]1(C)[C@@H](NC(=O)c1cnccn1)c1ccccc1 -2.6%
O=C(CCCN1C(=O)/C(=C/c2cccs2)SC1=S)Nc1cccc(O)c1 -2.9%
COc1cc(CNc2ccc3[nH]c(=O)[nH]c3c2)ccc1OCc1c(F)cccc1Cl 49.2%
COc1ccc(C(=O)O/N=C(\N)c2ccc(Br)cc2)cc1 -10.5%
COc1ccc(NC(=O)c2c(Nc3ccccc3)sc(C(=O)c3ccc(F)cc3)c2N)cc1 10%
CCn1c(SCC(=O)N2CCC(C)CC2)nc2c(c1=O)SCC2 1.5%
CCn1c(SCc2nc3scc(-c4ccccc4)c3c(=O)[nH]2)nnc1-c1cccs1 1.6%
O=c1nc(/C=C/c2cc([N+](=O)[O-])ccc2Cl)cc(C(F)(F)F)[nH]1 -16.6%
O=C(Nc1c(Cl)ccc2nsnc12)c1ccc([N+](=O)[O-])o1 16%
C/C(=N\NC(=O)c1ccc(Cl)c(Cl)c1)c1ccc(Br)s1 40.4%
C=CCn1c(Oc2ccc(C(=O)OC)cc2)nc2c1c(=O)n(C)c(=O)n2C 47.2%
COc1ccc(N2CCN(c3cc(=O)n(Cc4ccc(F)cc4)c(=O)[nH]3)CC2)cc1 6.1%
Cc1noc(C)c1S(=O)(=O)N1CCCC(C(=O)NCc2ccccc2Cl)C1 (stereo not given) 21.1%
Cc1ccccc1-n1cnc2c(sc3nc(N4CCOCC4)c4c(c32)CCCC4)c1=O 18.7%
COC(=O)c1ccccc1NC(=O)C1CCCN(S(=O)(=O)c2ccc(F)cc2)C1 (stereo not given) 21.7%
CCOC(=O)c1cnn(Cc2cccc(Cl)c2)c1C -4.9%
O=C(c1ccc(S(=O)(=O)c2ccccc2Cl)c([N+](=O)[O-])c1)N1CCCCCC1 26.2%
COc1ccc(CCNc2oc(COc3ccccc3Cl)nc2C#N)cc1OC 11.6%
Cc1ccc(-n2c(C)cc(/C=c3/sc4nc5ccccc5n4c3=O)c2C)cc1 -32%
Cc1sc(NC(=O)CSc2ncn(-c3ccccc3)n2)nc1-c1ccccc1 33.1%
C/C(=N\NC(=O)c1ccc(Cl)cc1)c1ccc(Br)s1 9.8%
Oc1ccc(N=Nc2ccccc2C(F)(F)F)c2cccnc12 20.4%
Cc1ccc(NC(=O)C2CCN(c3ncnc4c3nc3n4CCCCC3)CC2)cc1Cl 31.7%
CCOc1ccc(NC(=O)Nc2ccc3c(c2)N(C)C(=O)CS3)cc1 14.3%

inhibition, active:
Cc1nc(N2CCC(C(N)=O)CC2)c2c(-c3cccs3)csc2n1 57.4%
Cn1c(-c2ccccc2)c(C(=O)CCl)c2ccccc21 76.3%
N#CC1=C(N)N2C(=C(C#N)C1c1ccc(Br)cc1)Nc1ccccc12 (stereo not given) 86.9%
COC(=O)Cc1[nH]n(-c2nc3ccccc3s2)c(=O)c1C(C)=Nc1ccc(C)cc1 55.7%
NC(=O)c1sc2nc3c(c(-c4cccs4)c2c1N)CCCCC3 90%
Cn1c(/C=C/c2ccc(Cl)cc2Cl)c([N+](=O)[O-])c(=O)n(C)c1=O 71.4%
CC(C)c1ccc(S(=O)(=O)/N=C2/C=C(Sc3ncn[nH]3)C(=O)c3ccccc32)cc1 84.1%
CC1(C)N=C(N)N=C(N)N1c1ccc(OCCCOc2ccccc2)c(Cl)c1 59.9%
N#CC(C#N)=C(Nc1ccc(F)cc1)SCc1cccc(F)c1 81.7%
CCOC(=O)N=Nc1c2ccccc2c2nc3no[nH]c3nc12 105%
O=C(Nc1nc(-c2cc(F)ccc2F)cs1)c1ccccn1 91.2%
O=C(/C(=C/c1ccc(Cl)cc1)c1nc2ccccc2[nH]1)c1ccccc1 107%
Cc1ccc(NC(=O)CCC(=O)N/N=C/c2ccccc2O)cc1 58.1%
O=C(Nc1ccc(N2CCN(C(=O)c3ccc(Cl)cc3)CC2)cc1)c1ccc2c(c1)OCCO2 86.8%
O=[N+]([O-])c1cccnc1S(=O)(=O)c1ccccc1 69.6%
CCCCCCCCCCn1ccc(=N)cc1 83.1%
COc1ccc(-c2cn[nH]c2-c2ccc(OC)cc2)cc1 63.6%
Cc1cc(C(=O)CSc2nc3ccccc3c(=O)n2C)c(C)n1CC1CCCO1 (stereo not given) 65.9%
CCCCN(CC)S(=O)(=O)c1ccc(C(=O)Nc2nnc(-c3cccs3)o2)cc1 59.1%
CC[n+]1c(C=C2C=C(C)OC(C)=C2)sc2ccccc21 57.8%
COc1ccc(C)cc1NC(=O)c1ccccc1NS(=O)(=O)c1ccc(Cl)s1 87.9%
CC(C)(C)C(=O)Nc1ccc(NC(=O)c2ccco2)nc1 98.2%
O=C(NC(Nc1nc2ccc([N+](=O)[O-])cc2s1)(C(F)(F)F)C(F)(F)F)c1ccccc1Cl 85%
CCCCCCCCn1ccc(=N)cc1 62.3%
Cc1ccc(C)c(S(=O)(=O)/N=C2\C=C(NS(=O)(=O)c3ccccc3)C(=O)c3ccccc32)c1 102%
Cc1cccc(C)c1OCC(=O)OC/C(O)=C(\C#N)c1nc2ccccc2[nH]1 101%
Cn1cc([N+](=O)[O-])c(C(=O)Nc2cc(Oc3ccccc3)cc([N+](=O)[O-])c2)n1 73.2%
NC(=O)c1sc2nc3c(c(-c4ccccc4)c2c1N)CCC3 96.6%
Cc1cc2nc(-c3ccc(SCc4ccccn4)nc3)[nH]c2cc1C 78.5%
Cc1ccc(C)c(NC(=O)CSc2nc3nc(-c4cccs4)cc(C(F)(F)F)c3c(=O)[nH]2)c1 86.9%
O=[N+]([O-])c1ccc(Oc2ccc(F)cc2)c2ccncc12 61.5%
Cc1ccc(OCC(=O)c2cc(C)n(-c3ccccc3)c2C)c([N+](=O)[O-])n1 72.3%
COc1ccc(-c2[nH]ncc2-c2ccc3c(c2)OCCO3)c(O)c1 102%
Clc1ccccc1C1=Nn2c(nnc2-c2ccncc2)SC1 84.4%
O=c1cc(C(F)(F)F)[nH]c2ccc(OC(F)(F)F)cc12 78.8%
O=C(COc1ccc(Br)cc1)Nc1ccc(Cc2ccncc2)cc1 64.1%
CN(C)S(=O)(=O)c1cccc(NC(=S)Nc2cccc3cnccc23)c1 62.5%
COc1ccc(OC)c(S(=O)(=O)Nc2ccc(O)c3ccccc23)c1 62.6%
Cc1c(Cl)cccc1NC(=S)N=Nc1c(O)n(CN2CCOCC2)c2ccccc12 70.8%
c1cc(-c2nnc3sc(C4CCCCC4)nn23)ccn1 57.5%
